Bioassay records deposited in PubChem BioAssay by several laboratories.
This is a sample that favours compounds with a hit; in the whole collection about 4.7% have one here.
Efflux pump inh = inhibitors of Candida antifungal efflux pumps expressed in yeast. S. cerevisiae Candida pump triplex, Nile Red efflux. AID 485275. inhibition, % at 10 µM. hit rate 0.44% among 330,000;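 active = plate passing quality check with inhibition over a set limit, or well fluorescence over plate mean plus 4 SD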;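 also: Nile Red retained in pooled yeast measured as flow cytometry median fluorescence; 0% = buffer negative control and 100% = Enniatin B positive control; higher means more Nile Red kept so more efflux inhibition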
MLLE-PAM2 inh = inhibitors of microRNA-mediated deadenylation, human PABP1 MLLE binding; P11940; GST-MLLE / FITC-PAM2 fluorescence polarization; inhibition, % at 20 µM; hit rate 0.36% among 360,000; AID 588489; in the data active = inhibition above about 35%, passing the limit was not always enough;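 also: plate controls were DMSO wells with GST-MLLE for no effect and wells lacking GST-MLLE protein for full effect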
Target sequence (P11940 whole entry, looked up): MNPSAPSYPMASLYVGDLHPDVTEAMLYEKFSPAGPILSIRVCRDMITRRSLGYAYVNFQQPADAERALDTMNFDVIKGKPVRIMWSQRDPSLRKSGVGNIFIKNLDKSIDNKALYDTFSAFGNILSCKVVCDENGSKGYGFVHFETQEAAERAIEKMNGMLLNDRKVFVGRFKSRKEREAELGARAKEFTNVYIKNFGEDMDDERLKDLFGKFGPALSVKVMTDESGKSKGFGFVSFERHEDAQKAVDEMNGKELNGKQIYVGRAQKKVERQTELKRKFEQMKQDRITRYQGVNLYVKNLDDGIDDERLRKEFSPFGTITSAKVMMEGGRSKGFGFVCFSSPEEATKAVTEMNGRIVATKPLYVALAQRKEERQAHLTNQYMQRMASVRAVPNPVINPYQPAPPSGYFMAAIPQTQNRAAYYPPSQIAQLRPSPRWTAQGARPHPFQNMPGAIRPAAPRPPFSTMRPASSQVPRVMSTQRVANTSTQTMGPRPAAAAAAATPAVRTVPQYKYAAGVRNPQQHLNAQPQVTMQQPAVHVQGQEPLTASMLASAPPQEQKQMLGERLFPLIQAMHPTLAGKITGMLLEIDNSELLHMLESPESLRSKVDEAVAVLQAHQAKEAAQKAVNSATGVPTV
ALR inh = human ALR oxidase inhibition via reduced H2O2 | P55789 | purified ALR, DTT oxidation, H2O2 HRP-luminol luminescence | inhibition, % (test concentration not listed) | hit rate 3.8% among 290,000;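 active = mean replicate inhibition above about 79%, with every replicate also reaching it, limit read from the data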
PABP polyA inh = blocks human PABP binding to poly(A) RNA; P11940; fluorescence polarization; inhibition, % at 35 µM; hit rate 1% among 290,000; AID 2014;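 also: calls also rest on retests at 20 µM and on dose response follow-up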
SUMO HTRF inh = SUMOylation inhibition; hit rate 0.36% among 290,000; P63279; AID 2006; inhibition, % at 35 µM; HTRF SUMOylation assay, SAE1/SAE2 + UBC9, in vitro; in the data active = inhibition above about 50%, passing the limit was not always enough
eIF4H FP inh = inhibitors of RNA binding by human eIF4H; AID 2012; eIF4H fluorescence polarization binding assay; Q15056; hit rate 0.94% among 290,000; inhibition, % at 35 µM;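 also: calls also rest on retests at 20 µM and on dose response follow-up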
* marks the source's active call; other numbers are inactive results. Unless noted, no rule for the calls is given here.

Screening CCN(CC)S(=O)(=O)c1cc(NC(=O)Cn2ncc(Cl)c(Cl)c2=O)ccc1C returned Efflux pump inh 0, MLLE-PAM2 inh -23, ALR inh 0, PABP polyA inh 14*, SUMO HTRF inh 66* and eIF4H FP inh 77.
Cc1ccc2c(SCC(=O)NCc3ccco3)nc(-c3ccc(F)cc3)nc2c1 was read as Efflux pump inh 0, MLLE-PAM2 inh 13, ALR inh -5, PABP polyA inh 0, SUMO HTRF inh 59* and eIF4H FP inh -6.
Screening Cn1nc(C(C)(C)C)cc1C(=O)N1CCCCC1c1cc(C(=O)Nc2ccccc2)no1 (stereo unspecified) returned MLLE-PAM2 inh 13.
Screening CCC(NC(=O)c1cc(COc2ccc(Cl)cc2OC)on1)c1ccncc1 (stereo unspecified) returned Efflux pump inh 0, MLLE-PAM2 inh -4, ALR inh -2, PABP polyA inh -4, SUMO HTRF inh 11 and eIF4H FP inh -9.
Screening O=C(O)c1ccc2c(c1)C(=O)N(Cc1ccc3c(c1)OCO3)C2=O returned Efflux pump inh 0, MLLE-PAM2 inh 2, ALR inh 87*, PABP polyA inh 7, SUMO HTRF inh -4 and eIF4H FP inh -8.
`COc1ccc(NC(=O)CSc2nc3c(cc2C#N)CN(C)CC3)cc1` gave Efflux pump inh 0, MLLE-PAM2 inh 12, ALR inh 97*, PABP polyA inh 20, SUMO HTRF inh 2 and eIF4H FP inh 3.
O=[N+]([O-])c1cccc(C=Nc2cccc3ccccc23)c1O was read as Efflux pump inh 0, MLLE-PAM2 inh 19, ALR inh 11, PABP polyA inh 28, SUMO HTRF inh 51* and eIF4H FP inh 42.
`COc1ccccc1C(=O)NC(=O)CSc1ccc(C)c(C)c1` gave Efflux pump inh 0, MLLE-PAM2 inh -3 and ALR inh 97*.
Screening CCN(CC(=O)Nc1ccc2c(c1)OCCO2)C(=O)COc1ccc(C)cc1 returned Efflux pump inh 0, MLLE-PAM2 inh 4, ALR inh 0, PABP polyA inh 12, SUMO HTRF inh 9 and eIF4H FP inh 5.
Screening OCc1ccc2c(c1)c(-c1ccc3c(c1)OCCO3)c(-c1ccccc1)n2-c1ccccc1 returned Efflux pump inh 0, MLLE-PAM2 inh 10 and ALR inh -5.
`O=C(O)c1cccc(-n2cccc2/C=C2/SC(=O)N(CC(=O)N3CCCC3)C2=O)c1` gave Efflux pump inh 0, MLLE-PAM2 inh 2, PABP polyA inh 74*, SUMO HTRF inh -8 and eIF4H FP inh 90*.
`Cc1ccc(/C=N/Nc2ccc(C(=O)O)cc2)s1` gave Efflux pump inh 0, MLLE-PAM2 inh 0, ALR inh 99*, PABP polyA inh 6, SUMO HTRF inh -4 and eIF4H FP inh 48.
For CCc1c(O)nc(SCC(=O)Nc2nc3ccccc3s2)n(-c2ccc(C)cc2)c1=O the results were Efflux pump inh 0, MLLE-PAM2 inh 7, ALR inh 98*, PABP polyA inh -7, SUMO HTRF inh -11 and eIF4H FP inh -2.
For Cc1occc1C(=O)NNC1=CC(=O)CC(C)(C)C1 the results were Efflux pump inh 0, MLLE-PAM2 inh 7, ALR inh 89*, PABP polyA inh 4, SUMO HTRF inh 6 and eIF4H FP inh 2.
Cc1sc2nc(SCc3ccc(C(=O)O)cc3)n(Cc3ccco3)c(=O)c2c1C was read as Efflux pump inh 0, MLLE-PAM2 inh -32, ALR inh 12, PABP polyA inh 16, SUMO HTRF inh 26 and eIF4H FP inh 3.
`Cn1cc(/C=N\O)nc2c(=O)n(-c3ccccc3)c(=O)nc1-2` gave Efflux pump inh 0, MLLE-PAM2 inh 37*, PABP polyA inh 63, SUMO HTRF inh 14 and eIF4H FP inh 99.
`CCCCn1c(N)c(N(CCOC)C(=O)CSc2nnc(-c3ccco3)n2CC)c(=O)[nH]c1=O` gave Efflux pump inh 0, MLLE-PAM2 inh -1 and ALR inh -2.
For O=C(CSC1=NC2(CCCCC2)N=C1c1ccccc1)Nc1ccc2c(c1)OCCO2 the results were Efflux pump inh 0, MLLE-PAM2 inh 46*, ALR inh 98*, PABP polyA inh inconclusive, SUMO HTRF inh -21 and eIF4H FP inh inconclusive.
For Oc1ccc(C[C@H]2CNC(=S)N2CC2CCCN2C[C@H](Cc2ccc(O)cc2)N2C[C@H](Cc3ccccc3)N(CC3CCCCC3)C2=S)cc1 (stereo partly specified) the results were MLLE-PAM2 inh 4.
Screening COc1cc(/C=N/NC(=O)c2ccc(NS(=O)(=O)c3cccs3)cc2)cc(OC)c1O returned Efflux pump inh 0, MLLE-PAM2 inh 3 and ALR inh 98*.
For CC(=O)Nc1ccc(S(=O)(=O)NCC(=O)OCC(=O)N2CC(C)OC(C)C2)cc1 (stereo unspecified) the results were Efflux pump inh 0, MLLE-PAM2 inh 0 and ALR inh -3.
Screening O=C(/C=C/c1ccco1)N1CCN(c2ncccn2)CC1 returned Efflux pump inh 0, MLLE-PAM2 inh 68*, ALR inh 0, PABP polyA inh -4, SUMO HTRF inh 11 and eIF4H FP inh 44.
For CCN(CC(=O)NCc1ccc(F)cc1)C(=O)COc1ccccc1[N+](=O)[O-] the results were Efflux pump inh 0, MLLE-PAM2 inh 2 and ALR inh -3.
For COc1ccc(CCNC(=O)CS(=O)Cc2nc(-c3ccccc3Cl)oc2C)cc1OC (stereo unspecified) the results were Efflux pump inh 0, MLLE-PAM2 inh 8, ALR inh 98*, PABP polyA inh 17, SUMO HTRF inh 4 and eIF4H FP inh -4.
Screening Cc1cnc(C(=O)OCC(=O)NCc2ccc(Cl)cc2)cn1 returned Efflux pump inh 0, MLLE-PAM2 inh -15 and ALR inh 3.
Screening Cc1cc(C(=O)N2CCCC(N3CCN(c4cccc(Cl)c4)CC3)C2)nn1C (stereo unspecified) returned Efflux pump inh 0, MLLE-PAM2 inh -2, ALR inh 22, PABP polyA inh 0, SUMO HTRF inh 3 and eIF4H FP inh 0.
CCc1cccc(OCC(=O)Nc2ccc(S(=O)(=O)Nc3onc(C)c3C)cc2)c1 was read as Efflux pump inh 0, MLLE-PAM2 inh 2, ALR inh 95*, PABP polyA inh 11, SUMO HTRF inh 0 and eIF4H FP inh 4.
O=C(Nc1ccc(O)cc1)N1CCOCC1 was read as Efflux pump inh 0, MLLE-PAM2 inh 5, ALR inh 99*, PABP polyA inh -4, SUMO HTRF inh 12 and eIF4H FP inh -2.
Screening OCC1(Cc2ccccc2F)CCCN(CC2CCCCC2)C1 (stereo unspecified) returned Efflux pump inh 0, MLLE-PAM2 inh -8, ALR inh 1, PABP polyA inh 5, SUMO HTRF inh 2 and eIF4H FP inh -4.
`NC(=S)Nc1nc2ccccc2s1` gave Efflux pump inh 0, MLLE-PAM2 inh 19, ALR inh 94*, PABP polyA inh 20, SUMO HTRF inh 14 and eIF4H FP inh 8.
